# Laboratory results reported in PubChem BioAssay AID626 (Vanderbilt High Throughput Screening Facility, 2007).
# In all, about 64,000 compounds went through this assay and about 1,900 (3%) were called active. Only a selection was taken, and actives are over-represented in it overall. Values without a mark were called inactive.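 How the source made its calls: active means fluorescence rise, raw or as B-score row- and column-corrected plate score, outside the 99.7% band of its plate's samples, either direction; inactive means the rest.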
# Tested on: Muscarinic acetylcholine receptor M1
# Assay: direct activation of M1 receptor calcium signal – CHO-M1 cells, Fluo-4 calcium, agonist mode, primary screen (AID 626)
# Settings: Fluo-4 calcium fluorescence, at 10 µM, active compounds read high
row,SMILES,B-score
1,COc1cc(C(=O)Nc2nccs2)cc(OC)c1OC,1.84
2,Cc1nc2nc(CSc3nc4ccccc4s3)cc(=O)n2[nH]1,0.684
3,CCc1ccc(N(CC)c2ncnc3nc[nH]c23)cc1,0.205
4,CCCn1c(=O)c(-c2ccccc2)c(O)c2ccccc21,0.287
5,COc1ccc(N(CC(=O)NC(C)(C)C)C(=O)c2ccco2)cc1,3.36 (active)
6,COc1ccccc1NC(=O)CSc1nnc(Cc2cccn2C)n1-c1ccc(F)cc1,-0.202
7,CC(=O)Nc1ccc(S(=O)(=O)NCCc2ccccc2)cc1,-0.0675
8,CCC(Oc1ccccc1)C(=O)NCc1cccnc1 (stereo not drawn),-0.899
9,O=C(COc1cccc(-n2cnnn2)c1)NCCC1=CCCCC1,-0.532
10,O=C(O)CCC(=O)NCc1ccc2[nH]c3c(c2c1)CCCC3,1.3
11,CCOc1cc(S(=O)(=O)NC2CC(C)(C)NC(C)(C)C2)ccc1F,-1.83
12,CCN(CC)c1ccc2cc(C(=O)O)c(=O)oc2c1,17.2 (active)
13,CC(=O)Nc1cccc(Oc2cc(C#N)c(C#N)cc2N2CCOCC2)c1,0.0039
14,CC(C)(C)n1nnnc1C(c1cccs1)N(Cc1cccnc1)CC1CCCO1 (stereo not drawn),0.0241
15,Cc1nc2c(c(=O)n1Cc1ccco1)c1nc3ccccc3nc1n2Cc1ccccc1,-1.33
16,c1cnn(-c2cc(N3CCOCC3)ncn2)c1,-2.54 (active)
17,CC(=O)OC(C)C[N+](C)(C)C (stereo not drawn),53.8 (active)
18,CSCCC(NC(=O)c1ccc(=O)n(C)n1)c1nc2ccccc2[nH]1 (stereo not drawn),-1.57
19,COc1ccccc1Cc1nc(-c2ccc(C)cc2)no1,3.86 (active)
20,CCC(=O)N1c2ccc(S(=O)(=O)CCC(=O)N3CCN(c4ccccc4)CC3)cc2CC1C (stereo not drawn),-2.01
21,CN1CCC2(CC1)NC(=O)NC2=O,-0.874
22,CCN(CC)CCN1C(=O)C(=O)/C(=C(/O)c2ccc(OC)c(OC)c2)C1c1ccccn1 (stereo not drawn),-0.817
23,CCOc1ccc(S(=O)(=O)N(CC(=O)O)c2ccccc2)cc1,0.254
24,COc1ccc(C(=O)CSc2nccc(=O)[nH]2)cc1,1.27

row,SMILES,B-score
1,Cc1cccn2c(=O)c3cc(C#N)c(=O)n(CCCN4CCOCC4)c3nc12,-0.675
2,Clc1cccc(-c2nc3nc4ccccc4nc3n2Cc2ccco2)c1,2.1
3,CC1(C)CC(O)C(CCC(O)c2ccccc2)C(C)(C)N1 (stereo not drawn),2.64
4,O=C1NC(Nc2nc3ccccc3s2)(C(F)(F)F)C(=O)N1C1CCCCC1 (stereo not drawn),-0.752
5,O=c1c2ccccc2nc(CSc2nnnn2-c2ccccc2)n1-c1ccccc1,-1.38
6,CCOC(=O)CSC1=C(C#N)C(c2ccco2)C(C(=O)OCc2ccccc2)=C(C)N1 (stereo not drawn),-0.00433
7,Cn1c(=O)c2c(nc(NCCc3ccccc3)n2Cc2ccccc2)n(C)c1=O,-0.39
8,CCOC(=O)c1sc(NC(=O)CSc2nnc(-c3ccco3)o2)c(C(=O)OCC)c1C,-0.0997
9,Cc1ccc2oc(=O)c3cnn(CC(=O)N4CCCCCC4)c3c2c1,0.0625
10,CCN1C(=O)CS/C1=N\c1nccs1,0.514
11,COCCn1c(CN2CCC(Cc3ccccc3)CC2)nc2c1c(=O)n(C)c(=O)n2C,3.45 (active)
12,CC1CCCC(C)N1C(=O)CN1CCN(c2nc(-c3ccc(F)cc3)cs2)CC1 (stereo not drawn),2.64 (active)
13,CCOC(=O)c1cc2n(c1N)-c1ccccc1C2=O,145 (active)
14,O=C(COc1ccc(Cl)cc1)Nc1ccccc1CO,1.32
15,CCCCCNC(=O)Cc1ccc(OC)cc1,1.29
16,O=C(Nc1ccc(Cl)cc1)c1ccsn1,-0.00233
17,O=C(Cn1cc(C(=O)c2cccs2)c2ccccc21)NCc1cccs1,5.61 (active)
18,CCOC(=O)c1c(C2CC2)csc1NC(=O)CSCc1c(C)noc1C,0.602
19,COc1ccc(NC(=O)C2CCCN(S(=O)(=O)c3cccc4cccnc34)C2)cc1 (stereo not drawn),0.324
20,COc1ccccc1OCCC(=O)OCC(=O)NC(=O)NC(C)(C)C,-0.0604
21,CC(=O)N(CN1C(=O)C2CC=CCC2C1=O)c1cccc(Cl)c1 (stereo not drawn),-1.96
22,CC1(C)CC(CCC(=O)Nc2ccccc2Cl)C(=O)O1 (stereo not drawn),0.285
23,COc1ccccc1NC(=O)CSc1nc2sc(C)c(C)c2c(=O)n1Cc1ccco1,-1.75
24,COc1cc2c(cc1NC(=O)CN1CCN(S(=O)(=O)c3ccc(F)cc3)CC1)oc1ccccc12,-1.04
